The subject of one experiment is Klebsiella pneumoniae. The following applies: Concentration 32 ug.mL-1;; ASSAY_TEST Inhibition of Bacterial Growth; detection method Absorption (OD600); MEDIA CAMHB; plate type 384well; NBS; CORNING #3640; time 18 hr.
For a further experiment, the system named is Candida albicans. The conditions noted are these: Concentration 32 ug.mL-1; ASSAY_TEST Inhibition of Fungal Growth; detection method Absorption (OD530).
For the next experiment, the system named is Cryptococcus neoformans. The following applies: Concentration 32 ug.mL-1; ASSAY_TEST Inhibition of Fungal Growth; detection method Resazurin; Absorption (OD600-OD570); plate type 384well; NBS; CORNING #3640. (Alamar Blue is a resazurin reagent that responds to reducing activity.)

Measured potencies and affinities stand elsewhere.

Broadly, the Inhibition is the change of the read-out against control, counted positive when it falls. Regarding `COC(=O)c1ccc(NC(=O)Cn2nc3nc(N4CCCCCC4)ccn3c2=O)cc1`, the Inhibition in the experiment with Klebsiella pneumoniae is recorded as 12.29%; in the experiment on Candida albicans, 5.24%; in the experiment with Cryptococcus neoformans, -8.37%.
For `Cc1ccc(C)c(CSc2nnc3c(=O)n(-c4ccc(F)c(F)c4)ccn23)c1` the same measures were -0.25%, 0.45% and -4.36%.
As to `COc1ccc(CCn2c(=O)c3sccc3n3c(=O)n(Cc4ccc(F)cc4)nc23)cc1OC`, the Inhibition in the experiment with Klebsiella pneumoniae is on record as 6.56%; in the experiment on Candida albicans it was 11.53%; in the experiment with Cryptococcus neoformans it was -31.44%.
Taken in the same sequence, the figures for `CCC(C)NC(=O)c1ccc2c(=O)n(CCC(C)C)c3nn(CC#N)c(=O)n3c2c1` (stereo unspecified) were 14.77%, 0.65% and -22.02%.
On to `CCOC(=O)c1ccc(NC(=O)Cn2nc3c(Oc4ccccc4)nccn3c2=O)cc1`, for which the Inhibition is reported as 1.59% with Klebsiella pneumoniae, -0.16% in the experiment with Candida albicans and -7.75% in the experiment with Cryptococcus neoformans.
Taken in the same sequence, the figures for `Cc1cc2nn(CC(=O)Nc3ccc(F)c(F)c3)c(=O)n2c(Nc2ccc(C)c(F)c2)n1` were 13.08%, 3.82% and -7.92%.
Turning to `COc1cccc(CNC(=O)CSc2nnc3c4cc(-c5ccc(C)cc5)nn4ccn23)c1`, the Inhibition is -13.2% in the experiment with Klebsiella pneumoniae, 4.52% in the experiment on Candida albicans and -12.58% with Cryptococcus neoformans.
For the compound `CC(C)Sc1ccc2nn(CC(=O)Nc3ccc(Br)cc3F)c(=O)n2n1`, the Inhibition in the experiment with Klebsiella pneumoniae was 15.2%; in the experiment on Candida albicans, -0.59%; with Cryptococcus neoformans it was -7.06%.
In the case of `CCOc1ccc(NC(=O)Cn2nc3c(SCc4ccc(Cl)cc4)nccn3c2=O)cc1`, the Inhibition is 5.7% in the experiment with Klebsiella pneumoniae, 17.72% in the experiment with Candida albicans and -25.81% in the experiment on Cryptococcus neoformans.
For the compound `CCCc1nnc2c(=O)n(CC(=O)Nc3ccc(NC(C)=O)cc3)c3ccccc3n12`, the Inhibition is 9.56% in the experiment with Klebsiella pneumoniae, -0.49% in the experiment on Candida albicans and -26.74% in the experiment on Cryptococcus neoformans.
With `O=C(Cn1nc2c(SCc3ccc(Cl)cc3)nccn2c1=O)N1CCN(c2ccccc2)CC1`, the Inhibition in the experiment on Klebsiella pneumoniae is recorded as 2.24%; with Candida albicans, 4.87%; in the experiment on Cryptococcus neoformans, -2.91%.
For `COc1ccc(NC(=O)Cn2nc3cc(C)nc(Nc4ccc(F)c(C)c4)n3c2=O)cc1`, the Inhibition in the experiment with Klebsiella pneumoniae is 10.41%; in the experiment with Candida albicans, 4.68%; in the experiment on Cryptococcus neoformans, -7.34%.
For `COc1ccc(CN(c2ccc(F)cc2)S(=O)(=O)c2cccn3cnnc23)cc1F` the same measures were 9.98%, 3.76% and -9.79%.
Consider `CCc1ccc(NC(=O)Cn2nc3cc(C)nc(Nc4ccc(C)c(F)c4)n3c2=O)cc1`, for which the Inhibition with Klebsiella pneumoniae is reported as 10.82%; with Candida albicans it was 3.74%; in the experiment on Cryptococcus neoformans it was -2.27%.
Turning to `CCOc1cccc(CNC(=O)CCc2nnc3ccc(-c4ccc(C)cc4)nn23)c1`, the Inhibition is listed as 8.62% in the experiment with Klebsiella pneumoniae, 2% in the experiment on Candida albicans and -6.55% in the experiment on Cryptococcus neoformans.
As for `CCOC(=O)c1ccccc1NC(=O)CSc1nnc2ccc(C(=O)Nc3cccc(F)c3)cn12`, the Inhibition in the experiment with Klebsiella pneumoniae is 3.32%; with Candida albicans, 0.61%; in the experiment with Cryptococcus neoformans, -6.96%.
For `Cc1ccc(C(=O)C(C)Sc2nnc3c(=O)n(-c4ccc(F)c(F)c4)ccn23)cc1C` (stereo unspecified), the values for the Inhibition in the experiment with Klebsiella pneumoniae, in the experiment on Candida albicans and with Cryptococcus neoformans were -0.54%, 2.5% and -3.72%, respectively.
For `CCOC(=O)c1ccccc1NC(=O)Cn1nc2c(Oc3cccc(OC)c3)nccn2c1=O` the same measures were 5.46%, 0.95% and -5.16%.
As for `CCOC(=O)c1ccc(NC(=O)Cn2nc3c(SCc4ccc(Cl)cc4)nccn3c2=O)cc1`, the Inhibition is 1.65% with Klebsiella pneumoniae, 7.78% with Candida albicans and -18.54% with Cryptococcus neoformans.
Taken in the same sequence, the figures for `COc1cccc(Cn2nc3n(CCC(=O)NC4CCCCC4)c(=O)c4ccccc4n3c2=O)c1` were 9.79%, 5.45% and -13.5%.
Take `Cc1cccc(N(Cc2ccccc2)S(=O)(=O)c2cccn3c(C)nnc23)c1`: the Inhibition is 11.16% in the experiment with Klebsiella pneumoniae, 8.73% in the experiment on Candida albicans and -3.61% in the experiment on Cryptococcus neoformans.
Taken in the same sequence, the figures for `CCCCn1c(=O)c2sccc2n2c(SCc3cccc(C(F)(F)F)c3)nnc12` were -0.52%, 0.84% and -14.78%.
Taken in the same sequence, the figures for `CCc1nnc2ccc(S(=O)(=O)N(Cc3ccc(OC)cc3)c3ccc(F)cc3)cn12` were 10.6%, 0.7% and -9.28%.
Taken in the same sequence, the figures for `CC(C)CCNC(=O)CSc1nnc2c3cc(-c4ccccc4)nn3ccn12` were 15.29%, 4.42% and -17.81%.
On to `Cc1ccc(NC(=O)Cn2nc3ccc(-c4ccc(C)c(C)c4)nn3c2=O)cc1`, for which the Inhibition in the experiment with Klebsiella pneumoniae is reported as 11.7%; in the experiment with Candida albicans it was -0.59%; with Cryptococcus neoformans, -13.68%.
For `Cc1ccc(NC(=O)Cn2c(=O)c3nnc(C(C)C)n3c3ccccc32)cc1F` the same measures were 13.19%, 0.6% and -30.05%.
Taken in the same sequence, the figures for `COc1ccc(NC(=O)c2ccc3nn(CC(=O)Nc4cccc(OC)c4)c(=O)n3c2)cc1` were 8.13%, 4.49% and -9.24%.

These data come from ChEMBL document CHEMBL4513146, “CO-ADD screening of Karazin Kharkiv National University (Ukraine) compounds”.
